This is a sample that favours compounds with a hit; in the whole collection about 7.9% have one here.
HT1080NT lethal – kills 2HG-producing HT-1080-NT fibrosarcoma cells; HT-1080-NT fibrosarcoma viability, CellTiter-Glo ATP luminescence, 48 h; Potency, µM (highest dose often 46.1 µM), for the others: top-dose activity, negative = less viability, actives largely listed as cytotoxic; 1.6% of 360,000 active; AID 686970;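 also: NT is the 2HG producing partner of a matched IDH1 knockdown line; 0% = DMSO-treated cells and -100% = media-only wells without cells; nearly all actives have a fitted effect of over 55% in size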
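750 cells/well, RPMI + 5% FBS; 2 h settle, compound pin-transfer, 48 h at 37 degrees C. CellTiter-Glo 10 min RT, luminescence. Normalized to DMSO and media-only wells.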
MCF10A rereplic – DNA re-replication induction in MCF 10a cells | MCF 10A DNA re-replication, Hoechst nuclear intensity, 48 h | Potency, µM (highest dose often 46.1 µM), inactives show at the highest dose activity, positive = re-replication, usual class: activators | 2.9% of 350,000 active | AID 624296; also: % of control where 0% means no effect; nearly all actives have a fitted effect of over 50% in size
SW480 rerep – DNA re-replication induction in SW480 cells | SW480 DNA re-replication, Hoechst DNA content imaging, 48 h | Potency, µM (titrated, usually from 46.1 µM), for the others: at the highest dose re-replication activation, most hits filed as activators | 1.8% of 340,000 active | AID 624297; also: % of control where 0% means no effect; nearly all actives have a fitted effect of over 55% in size
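DNA re-replication was detected as more nuclei of elevated Hoechst intensity after 48 hr exposure to compound (23 nL pinned per well of 250 cells).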
KB-3-1 tox – kills parental KB-3-1 adenocarcinoma cells; KB-3-1 viability, CellTiter-Glo ATP luminescence, 72 h; Potency, µM (highest dose often 46.1 µM), most hits filed as cytotoxic; 1.4% of 400,000 active; also: % is scaled to controls: 0 for no effect and ±100 for the full control effect; nearly all actives have a fitted effect of over 60% in size
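Screening of KB-3-1 cells (DMEM, 10% FBS, phenol-red free) ran from lowest to highest compound concentration; after 72 h at 37 °C viability was read luminescently and curves fitted.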
HT1080 IDH1KD tx – kills HT-1080 cells with IDH1 knockdown; HT-1080 IDH1 knockdown viability, ATP luminescence, 48 h; Potency, µM (doses to about 46.1 µM), inactives show top-dose activity, negative = toxicity, actives largely listed as cytotoxic; 2% of 360,000 active;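 also: 0% = DMSO wells and -100% = cell-free medium wells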
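Using the IDH1-knockdown HT-1080 line run in the same batch and compound series as the NT line, viability after 48 h at 37 °C was determined by CellTiter-Glo luminescence and expressed as % activity.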
KB-V1 cytotox – kills drug-selected multidrug resistant KB-V1 cells; Potency, µM (highest dose often 46.1 µM), usual class: cytotoxic; AID 1347076; KB-V1 MDR cells viability, CellTiter-Glo, 72 h; 3.4% of 400,000 active; also: % is scaled to controls: 0 for no effect and ±100 for the full control effect; nearly all actives have a fitted effect of over 60% in size
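Luminescent ATP read-out (CellTiter-Glo, 10 min) measures survival of drug-selected KB-V1 MDR cells after 72 h, 37 degrees C compound exposure. Medium: phenol-red-free DMEM, 10% FBS. Values from fitted concentration-response curves.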
An asterisk follows results filed as active. Calls follow the shape of the dose curve; as a rule, active = well fitted curve in the direction sought with a large enough effect; inconclusive = small, poorly fitted or top-dose-only effect, or another doubt; inactive = no such curve, though single readings can be large; an effect the other way counts as inactive or inconclusive. Potency is read from the fitted curve at half-maximal effect.

For Cc1ccc(-n2c(/C=C\c3ccc(F)cc3)nc3ccccc3c2=O)cc1Cl the results were KB-3-1 tox inactive and KB-V1 cytotox inactive.
`Oc1cc[c]([Hg][Cl])cc1` gave MCF10A rereplic 1.06µM* and SW480 rerep inconclusive.
`Nc1nonc1C(=O)N/N=C/c1ccc([N+](=O)[O-])o1` gave HT1080NT lethal inconclusive, MCF10A rereplic inconclusive, SW480 rerep inconclusive, KB-3-1 tox inactive, HT1080 IDH1KD tx 18.4µM* and KB-V1 cytotox inactive.
For COC(=O)C1=C(c2ccc(S(C)(=O)=O)cc2)C[C@@H]2CC[C@H]1N2C(=O)N1CCC(O)CC1 the results were HT1080NT lethal 8.9%, MCF10A rereplic -5.4%, SW480 rerep -5.0%, KB-3-1 tox inactive, HT1080 IDH1KD tx 10.2% and KB-V1 cytotox inactive.
`O=C(O)c1cccc2c1NC(C(=O)O)C1CC(Sc3ccccc3[N+](=O)[O-])C(Cl)C21` (stereo unspecified) gave HT1080NT lethal 2.5%, MCF10A rereplic -0.2%, SW480 rerep -3.4%, KB-3-1 tox inactive, HT1080 IDH1KD tx -0.1% and KB-V1 cytotox inactive.
`O=C1NCN(c2ccccc2)C12CCN(C(c1cccs1)c1nnnn1C1CCCC1)CC2` (stereo unspecified) gave HT1080NT lethal -12.8%, KB-3-1 tox inactive, HT1080 IDH1KD tx -17.4% and KB-V1 cytotox inactive.
N=c1c2c(n(Cc3ccc(Cl)cc3Cl)c3c1CCC3)CCCC2 was read as HT1080NT lethal 20.6µM*, MCF10A rereplic 18.3%, SW480 rerep inconclusive, KB-3-1 tox inconclusive, HT1080 IDH1KD tx 14.6µM* and KB-V1 cytotox inactive.
`OC(COCc1ccc(Cl)cc1)CN1CC=C(c2ccccc2)CC1` (stereo unspecified) gave HT1080NT lethal -3.7%, MCF10A rereplic 14.6µM*, SW480 rerep 24.6%, KB-3-1 tox inconclusive, HT1080 IDH1KD tx inconclusive and KB-V1 cytotox inconclusive.
CCn1cc(C=C2C(=O)N(C)C(=O)N(C)C2=O)c2ccccc21 was read as HT1080NT lethal 2.3%, MCF10A rereplic -11.5%, SW480 rerep -3.5%, KB-3-1 tox inactive, HT1080 IDH1KD tx -3.5% and KB-V1 cytotox inconclusive.
Screening O=C(c1ccc2nc3ccc(Cl)cc3c(=O)n2c1)N1CCC2(CC1)OCCO2 returned HT1080NT lethal 10.8%, MCF10A rereplic -4.1%, SW480 rerep -0.9%, KB-3-1 tox inactive, HT1080 IDH1KD tx -0.8% and KB-V1 cytotox 20.6µM*.
Cc1[nH]c2ccc(OC(F)(F)F)cc2c1CCNCc1cccc([N+](=O)[O-])c1 was read as HT1080NT lethal 14.6µM*, MCF10A rereplic inconclusive, SW480 rerep inconclusive, KB-3-1 tox inconclusive, HT1080 IDH1KD tx 13µM* and KB-V1 cytotox inconclusive.
For C[n+]1c(-c2ccccc2)cc(-c2ccc(Cl)cc2)cc1-c1ccccc1 the results were HT1080NT lethal inconclusive, MCF10A rereplic -4.0%, SW480 rerep inconclusive, KB-3-1 tox inconclusive, HT1080 IDH1KD tx inconclusive and KB-V1 cytotox inactive.
`Cc1[nH]c2ccc(OC(F)(F)F)cc2c1CCNCc1ccc(Cl)cc1` gave HT1080NT lethal inconclusive, MCF10A rereplic inconclusive, SW480 rerep 16.4µM*, KB-3-1 tox inconclusive, HT1080 IDH1KD tx 14.6µM* and KB-V1 cytotox inconclusive.
O=C(Cc1c[nH]c2ccccc12)NNCc1ccc(N(CCCl)CCCl)cc1 was read as HT1080NT lethal -6.6%, MCF10A rereplic 24.7%, SW480 rerep 16.4µM*, KB-3-1 tox inconclusive, HT1080 IDH1KD tx -15.2% and KB-V1 cytotox inactive.
